# Assay results reported in PubChem BioAssay (NCI).
# This is part of a sample that, as a whole, favours compounds with a hit. Of some 83,000 tested, about 20% had one in any assay.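 Testing used 96-well plates and a 48-hour single-concentration exposure. Example: -40 means 40% of the starting cells died.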 Values without a mark were called inactive. Calls of active or inactive are those of the source. The calls were made as follows: active = growth percent below 10; inactive = the rest.
# Columns and labels:
# Assay in all cases: NCI-60 one-dose screen, 48 h (100 = growth as untreated, 0 = no growth, -100 = all killed)
# Conditions in all cases: 10 µM
# [1] = tested on: SK-MEL-2 melanoma
# [2] = tested on: EKVX NSCLC
# [3] = tested on: SN12C renal
# [4] = tested on: UO-31 renal
# [5] = tested on: TK-10 renal
# [6] = tested on: ACHN renal
# [7] = tested on: CAKI-1 renal
# [8] = tested on: A498 renal
# [9] = tested on: MOLT-4 leukemia
# [10] = tested on: SR leukemia
# [11] = tested on: RPMI-8226 leukemia
# [12] = tested on: OVCAR-8 ovarian
# [13] = tested on: OVCAR-5 ovarian
# [14] = tested on: OVCAR-4 ovarian
# [15] = tested on: SK-OV-3 ovarian
# [16] = tested on: IGROV1 ovarian
# [17] = tested on: OVCAR-3 ovarian
# [18] = tested on: HS 578T breast
# [19] = tested on: NCI/ADR-RES ovarian
# [20] = tested on: CCRF-CEM leukemia
SMILES,growth [1],growth [2],growth [3],growth [4],growth [5],growth [6],growth [7],growth [8],growth [9],growth [10],growth [11],growth [12],growth [13],growth [14],growth [15],growth [16],growth [17],growth [18],growth [19],growth [20]
C[C@@H](C[C@H](CCO)c1ccccc1)c1ccc2ccccc2c1,-0.232% (active),-44% (active),-80.8% (active),-86% (active),-6.8% (active),-91.3% (active),10.5%,-0.126% (active),-54.2% (active),-41.4% (active),-18.8% (active),-39% (active),-69% (active),-81% (active),23.8%,-54.5% (active),-88% (active),-9.29% (active),-60.5% (active),
COc1cc(C(=O)/C(C)=C/c2c[nH]c3ccccc23)cc(OC)c1OC,28.7%,33.5%,26.3%,48.8%,62.3%,28.1%,34.1%,24.8%,17.5%,17.1%,49.9%,20.3%,53.3%,50.1%,29.9%,18.8%,-8.19% (active),44.9%,5.38% (active),
COc1cc(C(=O)N2CCN(c3cc4c(cc3F)c(=O)c(C(=O)NO)cn4C3CC3)CC2)cc(OC)c1OC,90.2%,89.5%,108%,92.1%,87.4%,101%,94.4%,91.4%,103%,95%,85.2%,106%,98.1%,101%,103%,110%,108%,105%,100%,
N#Cc1c(-c2ccc(Cl)cc2)csc1NC(=O)Nc1ccc(Cl)c(C(F)(F)F)c1,5.43% (active),11.9%,14.4%,28.2%,10.3%,3.38% (active),13.5%,35.6%,1.45% (active),-15.1% (active),1.61% (active),23%,60.2%,-26.4% (active),19.9%,22.1%,-19.7% (active),29.6%,8.74% (active),
Nc1ccn(Cc2nnc(CCC(=O)c3nc4ccccc4[nH]3)o2)c(=O)n1,100%,84.1%,87.1%,44.2%,100%,87%,82.8%,61.7%,8.54% (active),14.9%,73.1%,88.5%,98%,,98.7%,65.3%,102%,81.3%,86.1%,
COc1cc(-c2csc(NC(=O)Nc3cc(C(F)(F)F)cc(C(F)(F)F)c3)n2)cc(OC)c1OC,7.21% (active),4.59% (active),7.93% (active),7.12% (active),9.24% (active),4.33% (active),10.4%,10.1%,17.4%,16.5%,-6.92% (active),19.4%,30.4%,21.1%,0.491% (active),35.1%,-3.97% (active),31.2%,10.4%,
O=C(N/N=C/c1ccc(Cl)cc1)c1ccc(Cc2n[nH]c(=O)c3cccnc23)cc1,108%,105%,100%,74.3%,107%,102%,94.8%,131%,98.6%,135%,117%,100%,99.7%,106%,103%,102%,106%,108%,101%,
CNC(=O)c1cn2c3c(c(N4CCN(C)CC4)c(F)cc3c1=O)OC[C@@H]2C,95.4%,93.5%,104%,92.3%,90.6%,111%,94.7%,92.8%,101%,90.6%,96.3%,106%,105%,94.1%,102%,111%,107%,101%,102%,
Cc1ccc(/C=C2/C(=O)N(C)c3ccc(S(=O)(=O)Nc4ccc(C(C)(C)C)cc4)cc32)s1,94.3%,103%,78.9%,73.4%,90.9%,56%,45%,90.8%,73.3%,57.9%,55.6%,41.3%,73%,44.4%,89.6%,70.8%,88.3%,88.7%,55.8%,
C=CCn1c(SCC(=O)Nc2ccc(C(=O)/C=C/c3cc(OC)c(OC)c(OC)c3)cc2)nnc1-c1cc(-c2ccc(Cl)cc2)nc2ccccc12,103%,86.4%,86.8%,57.1%,113%,86.1%,67.2%,80.6%,52.6%,62%,-16.3% (active),52.1%,97.6%,87.9%,87.1%,88.4%,97.3%,83.7%,75.6%,
OC(CNc1ccnc2cc(Cl)ccc12)CNC1CCCCC1 (centres undefined),91.8%,88.1%,85.9%,61.2%,96.1%,81.8%,71.2%,59.6%,,23.1%,65%,87.9%,87.4%,76%,85.1%,103%,89.4%,83.8%,90.7%,80.5%
O=C(CCNC(=O)c1nc(-c2ccccc2)n(-c2ccc(Cl)cc2)n1)NO,91.7%,95.8%,103%,88.3%,94.4%,100%,97.3%,114%,98%,98.6%,103%,108%,96.4%,106%,92.4%,102%,98.7%,107%,109%,
CC(=O)N[C@H](C(=O)N[C@@H](CCCNC(=N)N)C(=O)N[C@@H](CCCCN)C(=O)N[C@@H](CCCNC(=N)N)C(=O)NC(C(=O)N[C@@H](CC(C)C)C(=O)N[C@@H](CCCNC(=N)N)C(=O)N[C@@]1(C)CCC/C=C\CCC[C@@](C)(C(=O)N[C@@H](CCCNC(=N)N)C(=O)N[C@@H](CCC(=O)O)C(=O)N[C@@H](CC(C)C)C(=O)N[C@H](C(=O)N[C@@H](CCC(=O)O)C(N)=O)C(C)C)NC(=O)[C@H](CCC(N)=O)NC(=O)[C@H](CC(C)C)NC(=O)[C@H](CC(C)C)NC1=O)[C@@H](C)O)C(C)C (some centres undefined),-6.77% (active),0.7% (active),-52% (active),78.5%,-37.3% (active),41.2%,32.3%,26.9%,32.7%,14%,-11% (active),9.08% (active),25.5%,75.9%,53.3%,60.3%,16.8%,-53.9% (active),17.3%,
CCC(=O)OC1CCC2C3CCC(=O)OC3C(C)(CCC(=O)O)CC12C (centres undefined),12.7%,8.81% (active),55.5%,47.1%,47%,43.9%,-4.08% (active),-71.5% (active),-0.59% (active),-21.1% (active),6.49% (active),61.4%,59%,65.8%,51.6%,25.4%,5.37% (active),-28.7% (active),15.8%,
Cc1cccc(N=Cc2ccccc2O)c1C,129%,93.7%,89.6%,105%,121%,110%,92.4%,106%,98.1%,111%,96.9%,98.2%,108%,104%,108%,115%,113%,101%,101%,
